Key:
Experiment in all cases: log2 ratio of Biotin-Ahx-Ub-VS probe labelling (compound/DMSO); higher = less target engagement, active = hit call of the paper (q ≤ 0.05, log2 ratio ≤ -1)
Settings in all cases: treatment time: 3 h
[1] = compound: CCC1N(CCc2sccc12)C(=O)CCl
Procedure, shortened: (§1)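 For activity-based profiling, 495 µg portions of HEK293T lysate in Tris/CHAPS/IGEPAL buffer with protease inhibitors were treated in triplicate with compound at 50 or 200 µM or with DMSO for 3 h. A 1 h incubation with Biotin-Ahx-Ub-VS (0.5 µM final) followed, then NeutrAvidin enrichment, LysC and trypsin digestion and diaPASEF LC-MS/MS. The compound/DMSO base-two log ratios were averaged from median-normalised label-free quantities using an unpaired t-test. Proteins needed at least 2 unique peptides to be included.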

[2] = compound: CN1c2ccccc2C(CS1(=O)=O)NC(=O)CCl
Procedure, shortened: as §1

[3] = compound: Cl.ClCC(=O)N1CCc2ncncc2C1
Procedure, shortened: as §1

[4] = compound: Cl.Cn1ncc2C(CCCc12)NC(=O)CCl
Procedure, shortened: as §1

[5] = compound: ClCC(=O)NC1CCOc2ccccc12
Procedure, shortened: as §1

[6] = compound: ClCC(=O)NC1CCCc2ccccc12
Procedure, shortened: (§2)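 In triplicate, 495 µg portions of HEK293T lysate in Tris/CHAPS/IGEPAL buffer with protease inhibitors received compound across a concentration series or vehicle for 3 h, followed by 1 h with 0.5 µM final Biotin-Ahx-Ub-VS. After NeutrAvidin enrichment and LysC/trypsin digestion, the labelled deubiquitinases were measured by diaPASEF LC-MS/MS and quantified label-free in Spectronaut with global-median normalisation. Each value is an average compound-to-vehicle ratio from an unpaired t-test, expressed as log2 and restricted to proteins having two or more unique peptides.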

[7] = compound: ClCC(=O)N[C@@H]1CCCc2ccccc12
Procedure, shortened: as §2

[8] = compound: ClCC(=O)N[C@H]1CCCc2ccccc12
Procedure, shortened: as §2

[9] = compound: CCC1N(CCc2cc(OC)c(Cl)cc12)C(=O)CCl
Procedure, shortened: as §1

[10] = compound: CCCC1N(CCc2cc(OC)c(OC)cc12)C(=O)CCl
Procedure, shortened: as §1

[11] = compound: CN(Cc1cccc(Br)c1)C(=O)CCl
Procedure, shortened: as §1

[12] = compound: CN(Cc1cccc(OCc2ccccc2C)c1)C(=O)CCl
Procedure, shortened: as §1

[13] = compound: CN(Cc1ccccc1)C(=O)CCl
Procedure, shortened: as §1

[14] = compound: COc1ccc(CN(C)C(=O)CCl)cc1
Procedure, shortened: as §1

[15] = compound: COc1cccc(CN(CCCc2ccccc2)C(=O)CCl)c1
Procedure, shortened: as §1

[16] = compound: ClCC(=O)N1CCc2cc(Cl)c(Cl)cc2C1
Procedure, shortened: as §1

[17] = compound: ClCC(=O)N1CCc2nc(ncc2C1)-c1ccccc1
Procedure, shortened: as §1

[18] = compound: ClCC(=O)N1CCc2nocc2C1
Procedure, shortened: as §1

[19] = compound: ClCC(=O)N1CCc2scc(Br)c2C1
Procedure, shortened: as §1

[20] = compound: ClCC(=O)NC(C1CCCC1)c1cccs1
Procedure, shortened: as §1

Measured: log2 ratio of Biotin-Ahx-Ub-VS probe labelling

USP14 (UniProt P54578)
UniProt P54578, sequence (P54578 whole entry): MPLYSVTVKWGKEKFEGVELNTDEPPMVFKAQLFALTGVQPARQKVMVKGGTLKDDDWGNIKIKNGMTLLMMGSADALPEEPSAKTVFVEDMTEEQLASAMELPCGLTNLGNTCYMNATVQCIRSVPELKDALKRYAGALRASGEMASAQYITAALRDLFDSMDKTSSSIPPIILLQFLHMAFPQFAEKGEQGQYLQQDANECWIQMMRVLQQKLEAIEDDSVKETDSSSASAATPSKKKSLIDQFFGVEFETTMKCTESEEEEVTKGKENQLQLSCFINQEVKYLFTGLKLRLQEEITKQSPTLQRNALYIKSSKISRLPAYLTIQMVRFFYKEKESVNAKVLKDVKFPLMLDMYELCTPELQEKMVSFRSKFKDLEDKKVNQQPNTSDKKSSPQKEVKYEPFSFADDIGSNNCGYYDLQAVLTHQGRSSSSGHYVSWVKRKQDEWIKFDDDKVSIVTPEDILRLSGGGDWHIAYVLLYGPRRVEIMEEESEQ
inactive: [1]; compound concentration: 50uM -0.3 | [1]; compound concentration: 200uM -0.357 | [2]; compound concentration: 50uM -0.167 | [2]; compound concentration: 200uM -0.105 | [3]; compound concentration: 50uM 0.049 | [3]; compound concentration: 200uM -0.23 | [4]; compound concentration: 50uM 0.132 | [4]; compound concentration: 200uM 0.0271 | [5]; compound concentration: 50uM -0.194 | [5]; compound concentration: 200uM -0.0567 | [6]; compound concentration: 0.78uM -0.378 | [6]; compound concentration: 1.56uM -0.128 | [6]; compound concentration: 3.13uM -0.334 | [6]; compound concentration: 6.25uM -0.143 | [6]; compound concentration: 12.5uM -0.315 | [6]; compound concentration: 25uM -0.455 | [6]; compound concentration: 50uM -0.285 | [6]; compound concentration: 100uM -0.509 | [6]; compound concentration: 200uM -0.231 | [7]; compound concentration: 0.78uM -0.393 | [7]; compound concentration: 1.56uM -0.0826 | [7]; compound concentration: 3.13uM -0.368 | [7]; compound concentration: 6.25uM -0.447 | [7]; compound concentration: 12.5uM -0.296 | [7]; compound concentration: 25uM -0.25 | [7]; compound concentration: 50uM -0.116 | [7]; compound concentration: 100uM -0.289 | [7]; compound concentration: 200uM -0.289 | [8]; compound concentration: 0.78uM -0.158 | [8]; compound concentration: 1.56uM -0.187 | [8]; compound concentration: 3.13uM -0.308 | [8]; compound concentration: 6.25uM -0.249 | [8]; compound concentration: 12.5uM -0.442 | [8]; compound concentration: 25uM -0.253 | [8]; compound concentration: 50uM -0.322 | [8]; compound concentration: 100uM -0.332 | [8]; compound concentration: 200uM -0.157 | [9]; compound concentration: 50uM -0.071 | [9]; compound concentration: 200uM -0.127 | [10]; compound concentration: 50uM -0.132 | [10]; compound concentration: 200uM 0.0879 | [11]; compound concentration: 50uM -0.191 | [11]; compound concentration: 200uM -0.555 | [12]; compound concentration: 50uM -0.544 | [12]; compound concentration: 200uM -0.62 | [13]; compound concentration: 50uM -0.14 | [13]; compound concentration: 200uM 0.0709 | [14]; compound concentration: 50uM -0.127 | [14]; compound concentration: 200uM -0.0256 | [15]; compound concentration: 50uM -0.187 | [15]; compound concentration: 200uM -0.626 | [16]; compound concentration: 50uM -0.137 | [16]; compound concentration: 200uM -0.35 | [17]; compound concentration: 50uM 0.0498 | [17]; compound concentration: 200uM 0.0841 | [18]; compound concentration: 50uM -0.186 | [18]; compound concentration: 200uM -0.17 | [19]; compound concentration: 50uM -0.438 | [20]; compound concentration: 50uM -0.115 | [20]; compound concentration: 200uM -0.1
active: [19]; compound concentration: 200uM -1
